Data taken from the GenesisPotency data set.
In all, about 290,000 compounds went through this assay and about 3,000 (1%) were called active. Rule as the data show it: active = inhibition mostly above about 36% (no sharp cut-off); inactive = mostly below about 34%. Shown is part of a subset that was picked to be rich in actives.

target: T1, Nucleotide-binding oligomerization domain-containing protein 1, Homo sapiens (UniProt Q9Y239); experiment: NOD1 signaling inhibitors, primary screen, cell-based, luminescence, uHTS (AID 1578)
T1 sequence (whole entry): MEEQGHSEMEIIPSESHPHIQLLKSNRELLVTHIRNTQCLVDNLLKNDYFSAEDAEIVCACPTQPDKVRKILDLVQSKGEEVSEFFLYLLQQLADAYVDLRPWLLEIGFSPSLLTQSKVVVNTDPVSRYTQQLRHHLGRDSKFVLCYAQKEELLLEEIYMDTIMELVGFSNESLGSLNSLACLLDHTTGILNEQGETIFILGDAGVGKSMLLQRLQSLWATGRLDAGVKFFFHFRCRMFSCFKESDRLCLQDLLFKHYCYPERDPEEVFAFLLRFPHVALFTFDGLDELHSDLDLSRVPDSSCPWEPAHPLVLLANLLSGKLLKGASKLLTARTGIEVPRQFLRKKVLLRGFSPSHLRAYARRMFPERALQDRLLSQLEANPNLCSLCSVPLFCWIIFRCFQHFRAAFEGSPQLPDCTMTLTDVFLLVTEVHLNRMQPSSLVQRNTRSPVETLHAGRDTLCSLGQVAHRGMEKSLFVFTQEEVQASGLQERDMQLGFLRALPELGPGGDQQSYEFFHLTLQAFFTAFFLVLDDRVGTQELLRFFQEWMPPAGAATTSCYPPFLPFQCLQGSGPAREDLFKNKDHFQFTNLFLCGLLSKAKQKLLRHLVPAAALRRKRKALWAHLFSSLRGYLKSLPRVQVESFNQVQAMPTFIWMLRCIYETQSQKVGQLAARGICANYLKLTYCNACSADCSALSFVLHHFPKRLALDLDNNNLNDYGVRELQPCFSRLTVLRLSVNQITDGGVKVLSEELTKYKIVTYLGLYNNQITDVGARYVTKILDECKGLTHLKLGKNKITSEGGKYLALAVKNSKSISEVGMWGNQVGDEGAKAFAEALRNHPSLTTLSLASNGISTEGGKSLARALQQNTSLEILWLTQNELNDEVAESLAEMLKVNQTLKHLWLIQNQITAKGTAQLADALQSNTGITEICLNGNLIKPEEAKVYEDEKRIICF

outcome, active:
O=[N+]([O-])c1ccc(Oc2ccc(F)cc2Br)c2ccncc12, O=C(NC1CCCCC1)N1CCN(c2nc(-c3ccccc3)cs2)CC1, Cc1cccc(/C=N/NC(=O)c2cccc([N+](=O)[O-])c2)n1, Cc1ccc(C)c(NC(=O)c2ccccc2NS(=O)(=O)c2cc([N+](=O)[O-])ccc2C)c1, CC1=CC(C)(C)Nc2ccc(OC(=O)CN3C(=O)CCC3=O)cc21, O=C(O)CCSc1nnc(-c2ccc3c(c2)OCO3)o1, COc1ccc(-c2csc3ncnc(NCCN4CCOCC4)c23)cc1, COc1ccccc1NS(=O)(=O)c1cccc(NC(=O)c2sc3ccccc3c2Cl)c1, Cc1[nH]c(=O)c(C(=O)/C=C/c2ccccc2F)c2c1CCCC2, Cc1ccc(CS(=O)(=O)c2ncc(Cl)c(C(=O)Nc3nnc(C(C)C)s3)n2)cc1, Oc1c(Cl)cc(Cl)cc1/C=C/c1ccc2cccc(O)c2n1, CC(C)(C)c1ccc(-c2noc(CCC(N)=O)n2)cc1, COc1ccccc1-c1cc(C(F)(F)F)nc(S(=O)(=O)CCCC(=O)Nc2cccnc2Cl)n1, CC(=C/c1ccccc1)/C=N/n1c(-c2ccncc2)n[nH]c1=S, CCN(CC)S(=O)(=O)c1cccc(-n2c(O)c(C=Nc3ccccc3C(=O)O)c3ccccc3c2=O)c1, C=CCSc1nc2ccccc2n1C(=O)/C=C/c1ccc(OC)c(OC)c1, CC(=O)c1c(C)n(-c2ccccc2)c2ccc(O)cc12, COc1ccc2cc3c(N)nn(C(=O)c4ccccc4Cl)c3nc2c1, O=C(/C(=C/c1ccc(Cl)cc1)c1nc2ccccc2[nH]1)c1cccs1, N#CC(c1cccc(Cl)c1)c1ccc2c(C(F)(F)F)cc(C(F)(F)F)nc2n1 (stereo not drawn), CC(=O)c1cccc(NS(=O)(=O)c2ccc(-c3cnc(C4CC4)o3)cc2)c1, Brc1ccc2ncnc(NCc3cccnc3)c2c1, COc1ccc(C(C(=O)NC2CCCCC2)N(C(=O)CCl)c2cccc(Cl)c2)cc1 (stereo not drawn), Cc1ccc(N=c2oc3cc(O)ccc3cc2C(N)=O)cc1, COc1ccc(-c2cc3nc(C)n(N)c(=O)c3s2)cc1, O=C(Nc1ccc(Cl)c(S(=O)(=O)N2CCOCC2)c1)c1ccc(OCC2CCCO2)cc1 (stereo not drawn), COc1ccc(C2=Nn3c(nnc3-c3ccncc3)SC2)cc1, COc1cccc(-c2nnc3n2N=C(C(C)(C)C)CS3)c1
